Consider 99 compounds from PubChem BioAssay AID652106 (National Center for Advancing Translational Sciences (NCATS), 2013).

SMILES strings stand for the structures. The campaign covered roughly 370,000 compounds. About 500 (0.14%) were called active. Entries that show only a call come without a potency. Inconclusive results (about 2%) are left out. The sample holds actives, similar compounds and a random draw of the others, so the mix is not that of the screen. The call rests on the fitted dose curve; in most records, active means well fitted activation curve with a large enough effect; inconclusive means small, poorly fitted or top-dose-only effect; inactive means no such curve, though single readings can be large or run the other way.
Potency means the concentration at half of the fitted maximal effect.

The test in a line: qHTS of alpha-syn Inhibitors. Further: nearly all actives have a fitted effect of over 65% in size. Conditions: Yeast expressing alpha-synuclein, BacTiter-Glo, 24 h; Potency: growth rescue; series mostly up to 46.1 µM. An excerpt:
The goal of this project is to identify new chemical probes capable of reversing the toxicity associated with the Parkinson disease-related protein, alpha-synuclein. Compounds will be selected on their ability to restore growth in yeast cells expressing toxic levels of alpha-synuclein. These compounds will provide a complementary approach to deciphering the tangled mechanisms of toxicity and protection that we have uncovered through genome-wide genetic screens and are beginning to uncover in a large-scale proteomics analysis with mass spectroscopy. To this end, a miniaturized assay was developed to be screened against the Molecular Libraries Small Molecule Repository (MLSMR) to discover alpha-synuclein inhibitors. Please note that in the set-up this yeast-based assay compounds that inhibit as alpha-syn, have a read-out as activators. NIH Chemical Genomics Center [NCGC] NIH Molecular Libraries Probe Centers Network [MLPCN] MLPCN Grant: NS060957 Assay Submitter (PI): Susan Lindquist, Whitehead Institute/MIT
Dispense 2.5 microL yeast galactose medium per 1536-well plate, pin compound, dispense 2.5 microL alpha-synuclein expressing yeast in galactose medium at OD600=0.02 (pregrown in raffinose medium to mid-log phase) per well, incubate for 24 hr at 30 deg C, and cell growth will be measured using 5 microL of Bactiter/Glo reagent to entire plate and read using Luminescence Protocol in ViewLux.
Background: Quantitative high-throughput screening tests each substance at several concentrations.
As for `COc1ccc(C(C)(NC(C)=O)c2nc(-c3ccc(S(C)(=O)=O)cc3)cs2)cc1` (centres undefined), the Potency result was “inactive”.

On to `CC(C)(C)OC(=O)N1CCC(c2c(C(=O)Nc3ccc4c(c3)OCO4)cnn2-c2ccccc2)CC1`, for which the Potency entry is “inactive”.

As for `CC1COc2ccccc2N1C(=O)c1ccc(F)cc1` (centres undefined), the Potency result is “inactive”.

Take `CCC(C)NC(=O)c1cc(Cl)ccc1OC` (centres undefined): the Potency entry is “inactive”.

Regarding `Cc1ccc(C(CNC(=O)Nc2ccccc2)N2CCN(C)CC2)cc1` (centres undefined), the Potency result was “inactive”.

Take `Nc1ccc(Oc2ccc(Cl)cc2)cc1`: the Potency is 17.8 µM (active).

Turning to `CN(C)c1ccc(C=Nc2ccc(/C=C/c3ccnc4ccccc34)cc2)cc1`, the Potency result is “inactive”.

Take `CCOC(=O)/C(=C\c1ccc([N+](=O)[O-])cc1)C(=O)c1cc(C(C)=O)c(Nc2ccccc2)s1`: the Potency result is “inactive”.

In the case of `COc1ccc(Oc2cn[nH]c2-c2ccc(OC)cc2O)cc1`, the Potency is 17.8 µM (active).

For the compound `O=C1O/C(=C\c2ccc(O)cc2)C(O)=C1c1ccc(O)cc1`, the Potency entry is “inactive”.

On to `O=C(Nc1nnc(C2COc3ccccc3O2)o1)c1ccc(F)cc1` (centres undefined), for which the Potency was 17.8 µM (active).

As to `O=C(COC(=O)c1ccccc1OCCOc1ccccc1)Nc1cccc(Br)c1`, the Potency result was “inactive”.

`Cc1[nH]c2ccccc2c1C(=O)C(=O)N(C)c1ccccc1`: the Potency entry was “inactive”.

With `O=C(Nc1cnccn1)c1cccnc1`, the Potency entry is “inactive”.

`Cc1ccc2ccc3c(c2n1)NS(=O)(=O)c1ccccc1-3`: the Potency result is “inactive”.

In the case of `COc1c(C)c2c(c(O)c1C/C=C(\C)CCC(=O)O)C(=O)OC2`, the Potency is 7.08 µM (active).

On to `CCOc1ccccc1C(=O)NC1(C(F)(F)F)NC(=O)N(CCc2ccc(OC)c(OC)c2)C1=O` (centres undefined), for which the Potency result is “inactive”.

Consider `CCC(CC)C(=O)N1CCc2cc(OC)c(OC)cc2C1COc1ccc(F)cc1` (centres undefined), for which the Potency entry was “inactive”.

`Cc1cc(F)ccc1NC1(c2ccccc2)C(=O)c2ccccc2C1=O`: the Potency entry was “inactive”.

For `Cc1cccc(N(C)C(=O)CS(=O)(=O)c2cccc3nsnc23)c1`, the Potency result was “inactive”.

Turning to `Cc1ccc(C)c(NC(=S)NCC(c2cccnc2)N2CCOCC2)c1` (centres undefined), the Potency result was “inactive”.

For the compound `Cc1ccc(C(=O)CSc2nc(-c3ccccc3)nc3c2CCCC3)c(C)c1`, the Potency entry was “inactive”.

`Cc1ccc(C)c(N2CCN(C(=O)CCc3nc(-c4cccc(C(F)(F)F)c4)no3)CC2)c1`: the Potency entry is “inactive”.

`Cc1ccc(C)c(N2CCN(C(=O)Cn3ncn4cccc4c3=O)CC2)c1`: the Potency result was “inactive”.

Take `CCc1ccc(NC(=O)CCS(=O)(=O)c2cc3c(cc2Cl)NC(=O)CO3)cc1`: the Potency entry was “inactive”.

Turning to `CCOC(=O)c1ccc(NC(=O)C2CCN(S(=O)(=O)c3ccc4c(c3)CCCC(=O)N4)CC2)cc1`, the Potency result was “inactive”.

Take `CSc1ccc(C2C(C(=O)Nc3ccccc3)=C(C)Nc3nc4ccccc4n32)cc1` (centres undefined): the Potency result is “inactive”.

Turning to `C(=Nc1ccc(/C=C/c2ccnc3ccccc23)cc1)Nc1ccc(/C=C/c2ccnc3ccccc23)cc1`, the Potency result is “inactive”.

On to `COc1cc(C(O)c2nc(-c3cnn(C)c3)cs2)ccc1F` (centres undefined), for which the Potency entry is “inactive”.

For the compound `CN(C)c1ccc(/C=C/c2sc3ccccc3[n+]2C)cc1`, the Potency entry is “inactive”.

Consider `O=C1c2ccccc2C(=O)N1c1ccc(S(=O)(=O)N2CCOCC2)c2ccccc12`, for which the Potency entry was “inactive”.

On to `CC(C)CC(COCc1ccc(Cl)cc1)N1CCN(C(=O)c2ccc(C(F)(F)F)cc2)CCC1=O` (centres undefined), for which the Potency result was “inactive”.

In the case of `CC(C)CC(CO)N1CCN(C(=O)c2ccc(Cl)cc2Cl)CCC1=O` (centres undefined), the Potency entry is “inactive”.

On to `S=c1[nH]c(=S)c2n[nH]nc2[nH]1`, for which the Potency entry is “inactive”.

In the case of `CC(C)(C(=O)NO)c1ccccc1`, the Potency result was “inactive”.

Regarding `O=C(COC(=O)CSc1nnc(-c2ccc(Cl)cc2)o1)Nc1cc(Cl)cc(Cl)c1`, the Potency entry is “inactive”.

As for `O=C(CN1C(=O)COc2ccc(S(=O)(=O)N3CCOCC3)cc21)N1CCN(c2cccc(Cl)c2)CC1`, the Potency entry is “inactive”.

On to `COc1ccc(C(C)(O)c2nc(-c3cc(F)cc(F)c3)cs2)cc1` (centres undefined), for which the Potency result was “inactive”.

As for `O=C(COc1ccccc1)Nc1nonc1NC(=O)COc1ccccc1`, the Potency entry is “inactive”.

For `O=C(CSc1ccccc1)Nc1cccc(S(=O)(=O)N2CCOCC2)c1`, the Potency entry is “inactive”.

For `CC(=O)c1ccc[n+](C(C)CCC(C)[n+]2cccc(C(C)=O)c2)c1` (centres undefined), the Potency entry was “inactive”.

For `O=C1CSC2(C(=O)N(Cc3ccccc3)c3ccccc32)N1c1cccc(F)c1` (centres undefined), the Potency result is “inactive”.

`O=C(CSc1ncc(CO)n1Cc1ccc(Cl)cc1)NCc1ccc(F)cc1`: the Potency result is “inactive”.

For the compound `CN1CC[C@H](c2c(O)cc(O)c3c(=O)cc(-c4ccccc4Cl)oc23)[C@H](O)C1`, the Potency result was “inactive”.

Consider `COc1ccc(C)cc1NC(=O)C(=O)NCCc1sc(-c2cccc(C)c2)nc1C`, for which the Potency result was “inactive”.

For the compound `COc1ccc(Cl)cc1C(=O)NNC(=O)c1nc2nc(C)cc(C)n2n1`, the Potency entry was “inactive”.

As for `O=C(COc1ccccc1C(=O)Nc1ccccc1)Nc1cccc(F)c1`, the Potency result is “inactive”.

Turning to `O=C(O)c1c(Br)c(Br)c(Br)c(Br)c1C1c2ccc(O)cc2Oc2cc(O)ccc21`, the Potency entry is “inactive”.

As to `COc1ccc(-c2nc(=N)sn2-c2ccccc2)cc1`, the Potency result is “inactive”.

`CC1(C)C=Cc2c(ccc(C(=O)/C=C/c3ccccc3)c2O)O1`: the Potency result was “inactive”.

As to `CO[C@H]1O[C@@H]2O[C@@]3(C)CC[C@@H]4[C@@H](C)CC[C@@H]([C@H]1C)[C@@]24OO3`, the Potency result is “inactive”.

As for `COc1ccc(-c2c(C)c3ccc(O)c(CN4CCCC4)c3oc2=O)cc1OC`, the Potency entry was “inactive”.

Turning to `C[N+]1(CC(=O)c2cccs2)CCOCC1`, the Potency entry is “inactive”.

As to `COc1cc2[nH]c(C)c(CCN3CCN(c4ccccc4)CC3)c2cc1OC`, the Potency entry is “inactive”.

Take `CCOC(=O)c1c(-c2ccc(OC)cc2)oc2ccc(OCc3ccc(C(=O)OC)cc3)cc12`: the Potency result is “inactive”.

As to `COc1ccc(OC)c(Nc2nc(-c3ccc(O)c(O)c3)cs2)c1`, the Potency is 11.2 µM (active).

For `Oc1ccc(Cl)cc1C1C=C(c2ccc3c(c2)OCO3)NC(c2ccc(F)c(Br)c2)N1` (centres undefined), the Potency entry is “inactive”.

In the case of `CCCS(=O)(=O)Nc1cccc(-c2cn3ccsc3n2)c1`, the Potency result was “inactive”.

For the compound `Oc1ccccc1-c1nc2ccc(Cl)cn2c1Nc1ccc2c(c1)OCCO2`, the Potency entry is “inactive”.

With `CC1(C)Cc2ccccc2-c2c[nH]c(=O)n21`, the Potency entry was “inactive”.

For the compound `CN1CCN(/[N+]([O-])=N/Oc2ccc([N+](=O)[O-])cc2[N+](=O)[O-])CC1`, the Potency entry was “inactive”.

Regarding `CC(C)CC(=O)NC(=S)NNC(=O)c1cccc([N+](=O)[O-])c1`, the Potency is 17.8 µM (active).

Take `CC(C)(C)c1ccc(C(=O)C[n+]2cccc3cc(Cl)ccc32)cc1`: the Potency entry was “inactive”.

With `CCN(CC)c1ccc(S(=O)(=O)N2CCCCC2)cc1NC(=O)C1=COCCO1`, the Potency result is “inactive”.

As to `O=C1OCCN1C(=O)[C@H]1[C@H](c2ccccc2)C(c2ccc(F)cc2)=NN1c1ccccc1`, the Potency entry is “inactive”.

As for `COCc1cccc(-c2csc(C(O)c3ccc(F)cc3)n2)c1` (centres undefined), the Potency result was “inactive”.

For the compound `SCc1nc2ccc(Cl)cc2[nH]1`, the Potency result was “inactive”.

In the case of `CCC(C)N(c1ccc(/C=C/c2ccnc3ccccc23)cc1)C(C)CC` (centres undefined), the Potency result was “inactive”.

Turning to `COc1cccc(C(=O)c2sc3nc(-c4ccccc4)cc(C(F)(F)F)c3c2N)c1`, the Potency result is “inactive”.

With `Cc1ccc(-c2nc3ccccn3c2Nc2ccc(F)cc2)o1`, the Potency result is “inactive”.

As for `CC1(C)CCc2cc(S(=O)(=O)N3CCN(c4nc(-c5cccs5)nc5ccccc45)CC3)ccc2O1`, the Potency entry was “inactive”.

Take `O=C(NC(=S)NC1CCS(=O)(=O)C1)c1cccc([N+](=O)[O-])c1` (centres undefined): the Potency entry was “inactive”.

Consider `COc1ccc(-c2ccc(CN3C(CC(C)C)C(=O)N(Cc4cn(CC5CCCCC5)nn4)CCS3(=O)=O)cc2)cn1` (centres undefined), for which the Potency entry was “inactive”.

Consider `Cc1ccc(S(=O)(=O)N2CCN(c3nc(-n4cnc5ccccc54)nc4ccccc34)CC2)cc1`, for which the Potency result was “inactive”.

Regarding `Cc1c(NS(=O)(=O)c2ccc(Cl)cc2)c(=O)n(-c2ccccc2)n1C`, the Potency result was “inactive”.

On to `CNC(=S)NNC(=O)c1ccc(N(C)C)cc1`, for which the Potency result is “inactive”.

On to `Cc1ccc(C)c(N2CCN(C(=O)CCc3nc4ccccc4[nH]3)CC2)c1`, for which the Potency is 15.8 µM (active).

Regarding `Cc1cccc(NC(=O)COC(=O)c2ccccc2OCc2cccc(Br)c2)c1`, the Potency result was “inactive”.

For the compound `Cc1cccc(Nc2nc(C)nc(N)c2S(=O)(=O)c2ccccc2)c1`, the Potency entry was “inactive”.

`CCOc1cc(C(=O)Nc2nnc3n2CCS3)cc(OCC)c1OCC`: the Potency result is “inactive”.

Regarding `CC(=O)c1c(Nc2ccccc2)sc(C(=O)c2ccccc2)c1C`, the Potency entry was “inactive”.

On to `CCN(CC)c1ccc(/C=C/c2c(C)cnc3ccc(C)cc23)cc1`, for which the Potency entry is “inactive”.

On to `CC(C)c1cccc(C(C)C)c1Nc1cn[nH]c1`, for which the Potency is 3.98 µM (active).

`OC(CBr)C[n+]1cccc2cc(Br)ccc21` (centres undefined): the Potency result is “inactive”.

As for `Cc1cc(C)c2oc(-c3cccc(NC(=O)c4cccc(F)c4)c3C)nc2c1`, the Potency entry was “inactive”.

In the case of `O=[N+]([O-])c1ccc2c(c1)Nc1nc3ccccc3nc1N2`, the Potency was 3.55 µM (active).

As to `CC(=O)NC(=S)NNC(=O)c1ccc(Br)cc1`, the Potency is 12.6 µM (active).

For `Oc1ccc(N=Nc2nccs2)c(O)c1`, the Potency was 2.24 µM (active).

Consider `OC[C@@H]1O[C@H](n2cnc3c(SCc4ccccc4)ncnc32)[C@H](O)[C@H]1O`, for which the Potency result is “inactive”.

In the case of `O=C(Nc1ccccc1)c1ccccc1OCc1ccccc1`, the Potency result was “inactive”.

In the case of `Brc1cccc[n+]1Cc1cccc(C[n+]2ccccc2Br)c1`, the Potency entry is “inactive”.

`ClC/C=C/C[n+]1ccccc1Cl`: the Potency entry was “inactive”.

As to `CC(=O)N1CCN(CC(=O)Nc2ccc(C)c(F)c2)CC1`, the Potency entry was “inactive”.

Consider `CCOc1ccc(NC(=O)CSc2nnc3c(n2)[nH]c2ccc(S(=O)(=O)N4CCOCC4)cc23)cc1`, for which the Potency entry is “inactive”.

As for `CCOc1ccccc1NC(=O)c1cccnc1`, the Potency entry was “inactive”.

With `O=C(CN1C(=O)COc2ccc(S(=O)(=O)N3CCCCCC3)cc21)N1CCN(c2cccc(C(F)(F)F)c2)CC1`, the Potency entry was “inactive”.

For the compound `CCN1CCN(C(=O)C2(NC(=O)Nc3cccc(F)c3)CCCCC2)CC1`, the Potency entry was “inactive”.

`Nc1ncnc2nnsc12`: the Potency result was “inactive”.

Regarding `Nc1ccc(/C=C/c2ccnc3ccccc23)c([N+](=O)[O-])c1`, the Potency result is “inactive”.
